From PubChem BioAssay (EPA / NIEHS)
Records with an inconclusive call do not appear. Calls of active or inactive are those of the source. How the source made its calls: active means hit-call score of the fitted dose curve at least 0.9, where 1 is the maximum; inconclusive means response in the unintended direction; inactive means score below 0.9.

Each molecule was assayed on ABC Transporter (ABCB1), ABCB1 (gene 5243) (assay: CLD_ABCB1_24hr: CellzDirect (CLD) Gene Expression Assay for ABC Transporter (ABCB1) at 24 hours (AID 2283684);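 on AC50: potency for increase in ABCB1 mRNA relative to DMSO vehicle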).
Experimental: CLD_24hr is a cell-based, multiplexed-readout assay that uses hepatocyte, a human liver primary cell, with measurements taken at 24 hours after chemical dosing in a 96-well plate.CLD_ABCB1_24hr is one of 16 assay component(s) measured or calculated from the CLD_24hr assay. It is designed to make measurements of mRNA induction, a form of inducible reporter, as detected with chemiluminescence signals by Quantitative Nuclease Protection Assay (qNPA) technology.Data from the assay component CLD_ABCB1_24hr was analyzed at the endpoint, CLD_ABCB1_24hr, in the positive analysis fitting direction relative to DMSO as the negative control and baseline of activity. Using a type of inducible reporter, gain-of-signal activity can be used to understand changes in the reporter gene as they relate to the gene ABCB1. Furthermore, this assay endpoint can be referred to as a primary readout. To generalize the intended target to other relatable targets, this assay endpoint is annotated to the transporter intended target family, where subfamily is ABC transporter.
Human hepatocyte cultures were treated daily for two consecutive days with fresh dosing solutions containing appropriate concentrations of the 320 ToxCast chemicals (chemical identities were blinded to CellzDirect and other ToxCast collaborators), vehicle control (0.2% DMSO), and positive control inducers as summarized in Table 1. Due to the large number of treatment groups and chemicals examined, the ToxCast chemicals were divided into two groups (spanning two independent cultures of hepatocytes from separate donor preparations (Hu778: ToxCast plates 1 and 2; Hu776: ToxCast plates 3 and 4). Each preparation of human hepatocyte cultures was treated with respective vehicle control, medium only control, set of six positive controls/reference chemicals for the five hepatic receptor pathways, and a subset of eight of the ToxCast chemicals (indoxacarb, pyrithiobac-sodium, norflurazon, cyhalofop-butyl, methomyl, thiram, acetochlor, and propiconazole). These replicate data, coupled with internal replicates designed within the blinded ToxCast chemical library, provided additional data to evaluate interindividual differences between hepatocyte preparations and their potential impact on chemical profiles.Cell morphology and integrity were evaluated using phase-contrast microscopy as an indicator of hepatocyte cell health (Tyson & Green, 1987). Cultures for each treatment group (i.e., media, vehicle [0.2% DMSO], positive control inducers [multiple concentrations], and the ToxCast chemicals [multiple concentrations]) were observed and cell morphology was assessed relative to vehicle control cultures at each harvest time point (0, 6, 24, or 48 h). […] Images were evaluated at the conclusion of the study to assess changes in cell integrity and account for the effects of chemical exposure on uncharacteristic changes in concentration-dependent gene expression profiles. The results from these determinations of apparent cytotoxicity were annotated (yes/no) alongside the corresponding qNPA data for reference.At the conclusion of each treatment period, hepatocyte cultures (96-well) were washed with 1 volume of HBSS, lysed by addition of 25 ul ArrayPlate lysis buffer (HTG, Tucson, AZ), and 70 ul/well of Denaturation Oil, denatured by incubation at 95C for 10 min, and frozen at approximately -70C until analysis by nuclease protection assay (qNPA) (Roberts et al., 2007). For qNPA analysis, cell lysates were thawed at 50C for approximately 30 min, qNPA probes were added, and samples were incubated at 95C for 10 min to begin the detection process by denaturing the target RNA, dissociating the duplexes and secondary structure hybridization. At the conclusion of the hybridization period, S1 nuclease reagent was added to each sample to digest all nonprotected nucleotides at 50C for 60-90 min. […]
`CSC(=O)c1cccc2nnsc12` was tested, and the outcome was “inactive”. In the case of `Oc1ccc(C(c2ccc(O)cc2)C(Cl)(Cl)Cl)cc1`, the outcome is reported as “inactive”. With `CCCCOCCOCCOCc1cc2c(cc1CCC)OCO2` the outcome was “inactive”. In the case of `CCCCCOC(=O)COc1cc(N2C(=O)C3=C(CCCC3)C2=O)c(F)cc1Cl`, the outcome is reported as “inactive”. In the case of `CCC(C)OC(=O)N1CCCCC1CCO` (stereo not given), the outcome is reported as “inactive”. For `COC(=O)c1ccccc1S(=O)(=O)NC(=O)Nc1nc(OC(F)F)cc(OC(F)F)n1`, the outcome was “inactive”. `C#CCOC(=O)[C@@H](C)Oc1ccc(Oc2ncc(Cl)cc2F)cc1` was tested, and the outcome was “inactive”. For `S=C([S-])NCCNC(=S)[S-].[Mn+2]`, the outcome was “inactive”. In the case of `COc1nc(C)nc(NC(=O)NS(=O)(=O)c2ccccc2OCCCl)n1`, the outcome is reported as “inactive”. In the case of `C=CCOC(Cn1ccnc1)c1ccc(Cl)cc1Cl` (stereo not given), the outcome is reported as “inactive”. For `CCN(CC)C(=O)c1cccc(C)c1`, the outcome was “inactive”. `Cc1nn(C)c(Oc2ccccc2)c1C=NOCc1ccc(C(=O)OC(C)(C)C)cc1` was tested, and the outcome was “inactive”. For `CCOC(=O)C(C)Oc1ccc(Oc2nc3ccc(Cl)cc3o2)cc1` (stereo not given), the outcome was “inactive”. `CC1(C)C(C=C(Cl)Cl)C1C(=O)OCc1cccc(Oc2ccccc2)c1` (stereo not given) was tested, and the outcome was “inactive”. In the case of `COC(=O)c1ccc(I)cc1S(=O)(=O)NC(=O)Nc1nc(C)nc(OC)n1`, the AC50 is reported as 20 µM (active). For `COC(=O)c1ccc(CNS(C)(=O)=O)cc1S(=O)(=O)NC(=O)Nc1nc(OC)cc(OC)n1`, the outcome was “inactive”. For `O=C(Nc1ccc([N+](=O)[O-])cc1Cl)c1cc(Cl)ccc1O`, the outcome was “inactive”. `CCOC(=O)COc1cc(-n2ncc(C(F)(F)F)c(C)c2=O)c(F)cc1Cl` was tested, and the outcome was “inactive”. `CCOC(=O)NCCOc1ccc(Oc2ccccc2)cc1` was tested, and the outcome was “inactive”. With `CC(C)(c1ccc(O)cc1)c1ccc(O)cc1` the outcome was “inactive”. In the case of `COC(=O)c1c(Cl)nn(C)c1S(=O)(=O)NC(=O)Nc1nc(OC)cc(OC)n1`, the outcome is reported as “inactive”. With `CC(C)(C)[C@@H](O)[C@@H](Cc1ccc(Cl)cc1)n1cncn1` the AC50 was 9.46 µM (active). In the case of `CCCCC(CC)COC(=O)c1ccccc1C(=O)O` (stereo not given), the outcome is reported as “inactive”. With `COc1c(Cl)ccc(Cl)c1C(=O)O` the outcome was “inactive”. For `COCCO`, the outcome was “inactive”. `CCOC(=O)C(C)Oc1ccc(Oc2cnc3cc(Cl)ccc3n2)cc1` (stereo not given) was tested, and the outcome was “inactive”. With `COC(=O)c1cccc(C)c1S(=O)(=O)NC(=O)Nc1nc(OCC(F)(F)F)nc(N(C)C)n1` the outcome was “inactive”. `CCC(O)=C1C(=O)CC(C(=O)O)CC1=O` (stereo not given) was tested, and the outcome was “inactive”. With `CCCCOC(=O)[C@@H](C)Oc1ccc(Oc2ccc(C(F)(F)F)cn2)cc1` the outcome was “inactive”. With `N#CSCSc1nc2ccccc2s1` the outcome was “inactive”. In the case of `CCCOC(=O)NCCCN(C)C`, the outcome is reported as “inactive”. With `CCCCC(CC)CN1C(=O)C2C3C=CC(C3)C2C1=O` (stereo not given) the outcome was “inactive”. In the case of `CCCOC(=O)c1ccc(C(=O)OCCC)nc1`, the outcome is reported as “inactive”. `CCCN(CCC)c1c([N+](=O)[O-])cc(C(F)(F)F)c(N)c1[N+](=O)[O-]` was tested, and the outcome was “inactive”. For `COC(=O)CSc1cc(N=c2sc(=O)n3n2CCCC3)c(F)cc1Cl`, the outcome was “inactive”. With `CCNc1nc(N)nc(Cl)n1` the outcome was “inactive”. `COC(=O)c1ccccc1C(=O)O` was tested, and the outcome was “inactive”. With `CCSC(=O)N(CC(C)C)CC(C)C` the outcome was “inactive”. In the case of `S=C(S)NCCNC(=S)S.[Mn+2].[S-]C([S-])=NCCN=C([S-])[S-].[Zn+2]`, the AC50 is reported as 1.5 µM (active). In the case of `OB(O)O`, the outcome is reported as “inactive”.
